Several values for one entry are separate records, joined by “and”; a condition that tells them apart may be missing. Identical values can stand only once. Inconclusive results are not listed. Activity calls are given as the source filed them. Unless noted, calls come from the whole dose curve; as a rule, active = well fitted curve in the direction sought with a large enough effect; inconclusive = small, poorly fitted or top-dose-only effect, or another doubt; inactive = no such curve, though single readings can be large; an effect the other way counts as inactive or inconclusive.

One assay is described as follows: Cell Proliferation Assay against the TMD8 Cell Line (AID 651645).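 Note: cells exposed to compound for 48 h before reading.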 To be noted: TMD8 DLBCL cell line proliferation/viability; at 46.1 µM (top of the series) unless noted. The essentials: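 Luminescent ATP read-out (CellTiter-Glo, 15 min RT) after 48 h compound exposure of log-growing TMD8 cells at 37C; percent activity scaled between DMSO as 100% and 9.2 uM bortezomib final as 0%.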
For `Oc1cn2c(n1)Nc1ccc(Cl)c(Cl)c1C2`, the viability (% of control) is 87.9%.
Consider `CC(=O)O[C@@]12CO[C@@H]1C[C@H](O)[C@@]1(C)C(=O)[C@H](O)C3=C(C)[C@@H](OC(=O)[C@H](O)[C@@H](NC(=O)OC(C)(C)C)c4ccccc4)C[C@@](O)([C@@H](OC(=O)c4ccccc4)[C@H]21)C3(C)C`, for which the viability (% of control) is 32.1%.
`NC(=O)c1ncn([C@@H]2O[C@H](CO)[C@@H](O)[C@H]2O)c1N`: the viability (% of control) stood at 128%.
On the same count and under the same terms, under `O=C1Nc2ccc(Cl)cc2[C@@](C#CC2CC2)(C(F)(F)F)O1` stands 3.1% [at 92.2 µM].

A short description of another assay: Cell Proliferation Assay against the HBL1 Cell Line (AID 651646).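 Note: cells exposed to compound for 48 h before reading.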 The settings on record: HBL1 DLBCL cells; at 46.1 µM (top of the series) unless noted. From the text: One class of targeted therapeutics showing early clinical success in killing of ABC DLBCL lines are small molecule inhibitors of the Bruton tyrosine kinase (BTK) 11.
(§1) Prior to any combination assays, using an NCATS developed oncology compound library called the Mechanism of Interrogation Plate (MIPE), two well studied ABC DLBCL lines (TMD8 and HBL1) were screened using a cell viability assay (CellTiterGlo) and a 12-point titration series for each single agent. These initial experiments offered insight into the concentration range that offered the best coverage of activity and non-activity to assure relevant data is generated. In addition to the viability signature associated with this library, we examined the apoptotic response of each agent versus the TMD8 line as judged by caspase 3/7 activation. Activity was assayed at both 8 and 16 hour time-points to gain an appreciation of which agents induced an apoptotic response in a reasonable timeframe from a therapeutic exposure perspective. MIPE was also assayed for single agent viability in a human mesenchymal stem cell (hMSC) line as a surrogate of each library member's potential therapeutic index.
(§2) A total of 500 log growing HBL1 cells are seeded per well in 5 uL of a RPMI with glutamine (or Glutamax), without phenol red plus 5% FBS and 1X Pen/Strep into 1536 -solid white high base tissue culture treated Greiner One Bio Plates (789173-F) using a multidrop combi dispenser and a small sterile cassette. Compounds and controls totaling 23nL per well (negative control DMSO and positive control 9.2 uM Bortezomib-final) are immediately added to the plates using a 1536 head pin tool from Kalypsys. The plates are then covered with stainless steel gasket lids from Kalypsys and incubated for 48 hours at 37C under 95% relative humidity with 5% CO2. After 48 hours, the plates are removed and allowed to reach room temperature before 3 uL of Cell Titer Glo reagent (Promega) is added using an Aurora Flying Reagent Dispenser Bioraptor. The plates are then spun at 1000 rpms to remove bubbles and incubated for 15 minutes at room temperature before read on a ViewLux using a luminescent filter with a 10 second exposure. The relative luciferase units are used to calculated percent activity using DMSO as 100% and Bortezomib as 0%.
For `Oc1cn2c(n1)Nc1ccc(Cl)c(Cl)c1C2`, the viability, percent of control came out at 58.4%.
Same read-out and setting: under `CC(=O)O[C@@]12CO[C@@H]1C[C@H](O)[C@@]1(C)C(=O)[C@H](O)C3=C(C)[C@@H](OC(=O)[C@H](O)[C@@H](NC(=O)OC(C)(C)C)c4ccccc4)C[C@@](O)([C@@H](OC(=O)c4ccccc4)[C@H]21)C3(C)C` stands 69%.
With `NC(=O)c1ncn([C@@H]2O[C@H](CO)[C@@H](O)[C@H]2O)c1N`, the viability, percent of control stood at 159%.
Consider `O=C1Nc2ccc(Cl)cc2[C@@](C#CC2CC2)(C(F)(F)F)O1`, for which the viability, percent of control was found to be 2.9% [at 92.2 µM].

A short description of a further assay: Cell Proliferation Assay against the TMD8 Cell Line (Caspase readout at 16 hrs) (AID 651712).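 For caspase activation: 0% = DMSO and 100% = 9.2 µM bortezomib caspase activation.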 Note: potency is the fitted concentration of half-maximal effect. To be noted: TMD8 lymphoma cells, caspase activation luminescence; series mostly up to 46.1 µM; caspase activation: at the top concentration.
Excerpt: (§3) One class of targeted therapeutics showing early clinical success in killing of ABC DLBCL lines are small molecule inhibitors of the Bruton tyrosine kinase (BTK) 11. Thus, we chose to investigate what additional compounds, if any, would synergize with the BTK inhibitor Ibrutinib (PCI-32765).
as §1, with “members” for “member's”
The combination plates were then generated by choosing 20 of the best compounds from this single agent screen and plated in the presence of the BTK inhibitor. […]
A total of 500 log growing TMD8 cells are seeded per well in 5 uL of a RPMI with glutamine (or Glutamax), without phenol red plus 5% FBS and 1X Pen/Strep into 1536 -solid white high base tissue culture treated Greiner One Bio Plates (789173-F) using a multidrop combi dispenser and a small sterile cassette. […] The plates are then spun at 1000 rpms to remove bubbles and incubated for 15 minutes at room temperature before read on a ViewLux using a luminescent filter with a 10 second exposure. The relative luciferase units are used to calculated percent activity using DMSO as 0% and Bortezomib as 100%.
As for `Oc1cn2c(n1)Nc1ccc(Cl)c(Cl)c1C2`, the “caspase activation” value was 7.24% (inactive).
With `CC(=O)O[C@@]12CO[C@@H]1C[C@H](O)[C@@]1(C)C(=O)[C@H](O)C3=C(C)[C@@H](OC(=O)[C@H](O)[C@@H](NC(=O)OC(C)(C)C)c4ccccc4)C[C@@](O)([C@@H](OC(=O)c4ccccc4)[C@H]21)C3(C)C`, the Potency is 37.2 µM (active).
In the case of `NC(=O)c1ncn([C@@H]2O[C@H](CO)[C@@H](O)[C@H]2O)c1N`, the “caspase activation” value is -3.06% (inactive).

The nature of a further assay: Cell Proliferation Assay against the TMD8 Cell Line (Caspase readout at 8 hrs) (AID 651713).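 For caspase activation: 0% = DMSO and 100% = 9.2 µM bortezomib caspase signal.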 Note: potency is the fitted concentration of half-maximal effect. The settings on record: TMD8 lymphoma cells, caspase activation luminescence; series mostly up to 46.1 µM; caspase activation: at the top concentration.
Excerpt: as §3
as §1, with “members” for “member's”
The combination plates were then generated by choosing 20 of the best compounds from this single agent screen and plated in the presence of the BTK inhibitor. The first analysis was carried out using 6x6 dose response blocks for each of the 20 compounds. […] In addition to the cell viability assay, the parallel caspase 3/7 activation and viability in hMSC assays were carried out in the 10x10 format.
as §2, with “TMD8” for “HBL1”, “either 8” for “48”, “After 48 hours, the plates are removed and allowed to reach room temperature before 3 uL of Cell Titer Glo reagent (Promega) is added using an Aurora Flying Reagent Dispenser Bioraptor.” left out, “0%” for “100%”, “100%.” for “0%.”
As for `Oc1cn2c(n1)Nc1ccc(Cl)c(Cl)c1C2`, the “caspase activation” value was 8.19% (inactive).
The same measure, in the same setting: to `CC(=O)O[C@@]12CO[C@@H]1C[C@H](O)[C@@]1(C)C(=O)[C@H](O)C3=C(C)[C@@H](OC(=O)[C@H](O)[C@@H](NC(=O)OC(C)(C)C)c4ccccc4)C[C@@](O)([C@@H](OC(=O)c4ccccc4)[C@H]21)C3(C)C` belongs -7.73% (inactive).
For `NC(=O)c1ncn([C@@H]2O[C@H](CO)[C@@H](O)[C@H]2O)c1N`, the “caspase activation” value is 2.79% (inactive).
For the molecule `O=C1Nc2ccc(Cl)cc2[C@@](C#CC2CC2)(C(F)(F)F)O1`, the Potency was 17.1 µM (active).

A short description of another assay: qHTS assay for small molecule agonists of the antioxidant response element (ARE) signaling pathway (AID 651741; active = well fitted activation curve with a large enough effect in the signal ratio; the % refers to the signal ratio; note: potency is the fitted concentration of half-maximal effect; for activation: % of control where 0% means no effect). To be noted: HepG2 ARE-bla reporter, beta-lactamase FRET ratio, 16 h; series mostly up to 96 µM; activation: at the top concentration. The essentials:
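Reporter: beta-lactamase under ARE, stably in HepG2. Exposure: 16 h, 37 C, compounds delivered in DMSO by pin tool after 5 h cell preincubation. Readout: FRET substrate fluorescence after 2 h at RT.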
`O=C1O[C@H]([C@@H](O)CO)C(O)=C1O`: the Potency is 61.1 µM (active).
As to `CN(C)CCOC(C)(c1ccccc1)c1ccccn1` (stereo not given), the “activation” value was -0.59% (inactive).
On to `Nc1ccc(S(=O)(=O)Nc2nccs2)cc1`, for which the “activation” value is 6.63% (inactive).
Consider `C[C@]12C[C@H](O)[C@H]3[C@@H](CCC4=CC(=O)CC[C@@]43C)[C@@H]1CC[C@@H]2C(=O)CO`, for which the “activation” value was 6.53% (inactive).
As to `Cc1c(O)cccc1C(=O)N[C@@H](CSc1ccccc1)[C@H](O)CN1C[C@H]2CCCC[C@H]2C[C@H]1C(=O)NC(C)(C)C`, the Potency was 26.6 µM (active).
Same read-out and setting: to `CC1=C(/C=C/C(C)=C/C=C/C(C)=C/C(=O)O)C(C)(C)CCC1` belongs 54.5 µM (active).
Turning to `CC1(C)[C@@H]2CC[C@@]1(C)C(=O)C2`, the “activation” value was -1.05% (inactive).
For the molecule `CN(C)CCC=C1c2ccccc2CCc2ccccc21`, the “activation” value was -8.55% (inactive).
Still for that read-out and setting: under `CC12CCC(CC1)C(C)(C)O2` stands 4.79% (inactive); under `CC(O)COc1ccccc1` (stereo not given), -0.375% (inactive); under `NCCNCCNCCN`, -0.501% (inactive).
Regarding `NC(=O)c1ncn([C@@H]2O[C@H](CO)[C@@H](O)[C@H]2O)n1`, the “activation” value is 8.7% (inactive).
For the molecule `CCCCOC(=O)c1ccc(O)cc1`, the Potency was 30.6 µM (active).
For the molecule `NC(=O)N/N=C/c1ccc([N+](=O)[O-])o1`, the Potency is 17.2 µM (active) and 21.1 µM (active).
Regarding `COc1ccccc1O`, the “activation” value was 1.66% (inactive).
In the case of `CCCCCCCCCCCCOS(=O)(=O)O`, the “activation” value is 10.5% (inactive).
On to `NCCNCCNCCNCCN`, for which the “activation” value was 2.68% (inactive).
On to `O=C1c2c(O)cccc2Cc2cccc(O)c21`, for which the “activation” value was 6.65% (inactive).
As to `Cc1cccc(Nc2cc(Cl)nc(SCC(=O)O)n2)c1C`, the “activation” value was -8.46% (inactive).

The nature of the next assay: qHTS assay for small molecule activators of the p53 signaling pathway (AID 651743; active = well fitted activation curve with a large enough effect in the signal ratio, not every such curve was filed as active; the % refers to the signal ratio; note: % of control where 0% means no effect). To be noted: HCT-116 p53RE-bla, beta-lactamase FRET ratio, 16 h; stronger effect = higher value. The essentials: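 Agonist-mode quantitative HTS in HCT-116 cells carrying a p53-response-element beta-lactamase reporter; 16 h compound treatment at 37 C, then FRET substrate loading for 2 h at room temperature and fluorescence read.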
Background: In qHTS, concentration-response curves come from the screen itself.
With `O=C1O[C@H]([C@@H](O)CO)C(O)=C1O`, the activation was -0.0449% (inactive) and -0.779% (inactive).
Regarding `CC(CN1c2ccccc2Sc2ccccc21)N(C)C` (stereo not given), the activation is -4.88% (inactive).
The same measure, in the same setting: to `CN(C)CCOC(C)(c1ccccc1)c1ccccn1` (stereo not given) belongs 2.16% (inactive).
Take `CC(O)CN(CCN(CC(C)O)CC(C)O)CC(C)O` (stereo not given): the activation was -6.2% (inactive).
The same measure, in the same setting: to `Nc1ccc(S(=O)(=O)Nc2nccs2)cc1` belongs -5.45% (inactive).
Take `C[C@]12C[C@H](O)[C@H]3[C@@H](CCC4=CC(=O)CC[C@@]43C)[C@@H]1CC[C@@H]2C(=O)CO`: the activation was -3.81% (inactive) and -1.82% (inactive).
For `Cc1c(O)cccc1C(=O)N[C@@H](CSc1ccccc1)[C@H](O)CN1C[C@H]2CCCC[C@H]2C[C@H]1C(=O)NC(C)(C)C`, the activation was 10.5% (inactive).
Regarding `CN(C)CCCN1c2ccccc2CCc2ccccc21`, the activation was -6.39% (inactive).
Take `CC1=C(/C=C/C(C)=C/C=C/C(C)=C/C(=O)O)C(C)(C)CCC1`: the activation was 1.97% (inactive) and 6.17% (inactive).
Take `CC1(C)[C@@H]2CC[C@@]1(C)C(=O)C2`: the activation was 0.0082% (inactive).
For `CN(C)CCC=C1c2ccccc2CCc2ccccc21`, the activation is -8.64% (inactive) and -6.53% (inactive).
Consider `CCCCC(CC)COC(=O)c1ccccc1O` (stereo not given), for which the activation was 0.46% (inactive).
Still for that read-out and setting: under `CCOC(=O)c1ccc(O)cc1` stands -7.13% (inactive); under `CC12CCC(CC1)C(C)(C)O2`, -1.89% (inactive); under `Cc1cc2nc3c(=O)[nH]c(=O)nc-3n(C[C@H](O)[C@H](O)[C@H](O)CO)c2cc1C`, -9.36% (inactive).
Same read-out and setting: under `[Cl][In]([Cl])[Cl]` stands -6.82% (inactive).
For `Cc1cc(CC(=O)O)n(C)c1C(=O)c1ccc(Cl)cc1`, the activation is -3.75% (inactive).
Turning to `CC(O)COc1ccccc1` (stereo not given), the activation is 2.15% (inactive).
Same read-out and setting: under `NCCNCCNCCN` stands -2.15% (inactive); under `COc1ccc(Cl)cc1C(=O)NCCc1ccc(S(=O)(=O)NC(=O)NC2CCCCC2)cc1`, -6.63% (inactive); under `CCCCOC(=O)c1ccc(O)cc1`, 1.4% (inactive) and -3.01% (inactive).
On to `CCCc1c(OCCCCc2nn[nH]n2)ccc(C(C)=O)c1O`, for which the activation was 16.1% (inactive).
The same measure, in the same setting: to `COC(=O)C1=C(C)NC(C)=C(C(=O)OC)C1c1ccccc1[N+](=O)[O-]` belongs -2.95% (inactive).
In the case of `NC(=O)N/N=C/c1ccc([N+](=O)[O-])o1`, the activation is -0.844% (inactive) and -0.297% (inactive).
For `CN(C)CCCN1c2ccccc2Sc2ccc(Cl)cc21`, the activation was 10.1% (inactive).
Turning to `COc1ccccc1O`, the activation is -3.15% (inactive) and 0.213% (inactive) and 1.06% (inactive).
Turning to `CNC(=O)Oc1ccc2c(c1)[C@]1(C)CCN(C)[C@@H]1N2C`, the activation was -2.62% (inactive).
In the case of `Oc1cccc(O)c1`, the activation was 5.92% (inactive).
In the case of `O=C1c2c(O)cccc2Cc2cccc(O)c21`, the activation was -1.03% (inactive).
The same measure, in the same setting: to `Cc1cccc(Nc2cc(Cl)nc(SCC(=O)O)n2)c1C` belongs 4.88% (inactive); to `C[C@]12CC[C@@H]3c4ccc(O)cc4CC[C@H]3[C@@H]1CCC2=O`, 0.661% (inactive).

The values are drawn from PubChem BioAssay (NCATS).
